Wnt act = Wnt/beta-catenin pathway activation; Wnt/beta-catenin reporter cell assay, activator, plate reader; activation, % at 9.35 µM; actives 1.2% (n = 300,000); AID 743398; in the data active means activation above about 30%, passing the limit was not always enough; inconclusive means no clear call, values can overlap the other calls
MITF TRPM1 HTS = MITF TRPM1 promoter activation in melanoma cells; actives 0.75% (n = 300,000); AID 588334; SK-MEL-5 TRPM1-promoter luciferase, 24 h; % of positive control, neutral wells = 0; activation, % at 12.5 µM;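 active means mean activation of at least 80% with every replicate also reaching 80%; inconclusive means mean reaches 80% but some replicate falls short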
SMARCA2 activ = activators of SMARCA2 function; MG213 cells, MMTV-luciferase reporter, dexamethasone, overnight; activation, % at 9.1 µM; actives 1% (n = 370,000); in the data active means activation above about 7.8%
esBAF inh = inhibitors of esBAF chromatin remodeling in mouse ES cells. Bmi1-luciferase knock-in reporter, 24 h; 100% = twice the neutral-well signal. reporter increase, % at 12.5 µM. actives 2% (n = 350,000); in the data active means activation above about 40%; inconclusive means no clear call, values can overlap the other calls;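 further: a rise in the Bmi1 reporter signal indicates esBAF inhibition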
FGF22 binding = binders of recombinant human FGF22 by thermal shift; actives 1.5% (n = 340,000); SYPRO orange fluorescence; percent of sucrose octasulfate shift, DMSO zero; activity (Tm shift, normalised), % at 9.99 µM; AID 651658;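 active means mean Tm shift, scaled 0 neutral to 100 positive control, at about 1.3% or above, every replicate too, limit read from the data; inconclusive means no clear call, values can overlap the other calls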
Target sequence (Q9HCT0 whole entry, looked up): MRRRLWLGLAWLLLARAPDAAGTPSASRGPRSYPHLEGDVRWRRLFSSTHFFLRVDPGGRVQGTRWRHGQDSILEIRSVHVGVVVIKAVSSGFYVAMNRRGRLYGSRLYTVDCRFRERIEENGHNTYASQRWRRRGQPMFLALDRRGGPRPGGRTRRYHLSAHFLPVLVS
AF4-AF9 inh = inhibitors of human MLL-AF4/AF9 interaction; inhibition, % at 10 µM; AlphaScreen, biotin-AF4 peptide binding to FLAG-AF9; actives 0.47% (n = 350,000);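 active means every replicate reaching a set inhibition limit, whatever the replicate mean, cut at about 25% in these data; inconclusive means mean inhibition reaches that limit but some replicates miss it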
Numbers stand for hits; 0 = inactive; ? = inconclusive; - = not tested or not shown. This is a sample that favours compounds with a hit; in the whole collection about 4.3% have one here.

SMILES	Wnt act	MITF TRPM1 HTS	SMARCA2 activ	esBAF inh	FGF22 binding	AF4-AF9 inh
CS(=O)(=O)N[C@H]1C[C@@H]2O[C@H](CO)CC[C@@H]2O[C@@H]1CCc1ccc(-c2ccccc2F)cc1	-	-	-	-	-	0
COc1ccc2c3n([n+]([O-])c2c1)CCN=C3c1ccc(Cl)cc1	0	0	0	41.5	0	0
CC(C)(C)c1ccc(C(=O)Nc2cccc(S(=O)(=O)NC3=NCCC3)c2)cc1	0	0	0	0	0	0
C[C@@H]1CCCCO[C@@H](CN(C)C(=O)Nc2ccc(F)cc2)[C@@H](C)CN([C@H](C)CO)C(=O)c2cc(NC(=O)c3ccncc3)ccc2O1	-	-	-	0	0	0
Nc1ccc(CSc2ccccc2)cc1	0	0	0	54	43	0
Cc1ccc(NC(=O)c2cnccn2)cc1S(=O)(=O)N1CCCCCC1	0	0	0	-	43	0
C[C@H](CO)N1C[C@H](C)[C@H](CN(C)C)Oc2ccc(NC(=O)Nc3ccccc3)cc2CC1=O	-	-	-	0	-	0
C[C@@H]1CN([C@@H](C)CO)C(=O)c2cc(NC(=O)CCC(F)(F)F)ccc2O[C@@H](C)CCCCO[C@H]1CN(C)CC1CCCCC1	-	-	-	0	0	-
C[C@H](CO)N1C[C@H](C)[C@@H](CN(C)Cc2ccc(-c3ccccc3)cc2)Oc2ccc(N(C)C)cc2CC1=O	-	-	-	0	0	59
COc1ccc(S(=O)(=O)Nc2cccc3c2O[C@H](CN(C)S(=O)(=O)c2ccc(C)cc2)[C@@H](C)CN([C@H](C)CO)C3=O)cc1	-	-	-	0	0	-
C[C@H](CO)N1C[C@H](C)[C@@H](CN(C)C)OCCCC[C@H](C)Oc2ccc(NC(=O)Cc3ccccc3)cc2C1=O	-	-	-	0	-	0
COCC(=O)Nc1ccc2c(c1)[C@H]1C[C@@H](CC(=O)NCC3CC3)O[C@H](CO)[C@H]1O2	0	-	0	-	0	0
COc1ccc(/C=N/NC(=O)c2ccoc2C)cc1COc1c(C)cccc1C	0	-	0	50	-	-
C=CCOc1ccc(/C=C/C(C)=N\O)cc1	38	-	0	0	-	-
c1ccc(-c2cc3nccc(-c4ccccn4)n3n2)cc1	0	126.7	0	-	0	0
CCOc1ccc(NC(=O)c2ccc(NC(=O)c3ccccc3Br)cc2)cc1	0	0	0	0	0	0
O=C1OC[C@@H]2CCCN2C(=O)[C@@H](CC(=O)N(CCO)Cc2ccccc2)C/C=C\CC[C@H]1Cc1ccc(F)cc1	0	0	0	0	0	0
S=C(N/N=C/c1cccs1)NC1CC2CCC1C2 (stereo unspecified)	34.0	-	0	-	0	-
CCc1cc(C=NC2CCCCC2)c(O)s1	-	-	0	51	-	-
C[C@H](CO)N1C[C@H](C)[C@H](CN(C)C(=O)Nc2ccc(C(F)(F)F)cc2)Oc2c(NC(=O)c3cnccn3)cccc2C1=O	-	-	-	0	0	0
COc1ccc(/C=C/c2ccc3cccc(O)c3n2)c(OC)c1OC	57	0	0	84	0	0
Cc1ccc(C(=O)/C=C\C(=O)c2ccc(C)cc2)cc1	0	0	0	-	0	0
N#CCC(=O)Nc1ccc(C(=O)OCC(=O)c2c[nH]c3ccccc23)cc1	0	0	7.9	0	0	0
CC(C)Cc1nn2c(N)c(/C=C3\C=Nc4ccccc43)c(=O)nc2s1	0	0	0	0	1.5	0
CCN(CCn1cccn1)C(=O)CC1C(=O)NCCN1Cc1cc(OC)cc(OC)c1 (stereo unspecified)	0	0	0	-	44.2	0
SMILES	Wnt act	MITF TRPM1 HTS	SMARCA2 activ	esBAF inh	FGF22 binding	AF4-AF9 inh
COc1ccc(OC)c(NC(=O)c2ccc(Cl)cc2)c1	0	0	0	0	0	0
Cc1ccc(OCC(=O)Nc2sc3c(c2C#N)CC(C)(C)NC3(C)C)cc1	0	0	0	-	43	0
Cc1cccc(-c2cc(N)n(-c3ccccc3)n2)c1	0	86.8	0	53.9	0	0
Clc1cccc(Cl)c1Cn1ccc(C2CC2)n1	0	0	7.9	-	0	0
CNC(=O)c1ccc(NC(=O)c2ccc3c(=O)n4c(nc3c2)CCC4)cc1	0	0	0	0	0	0
O=C(Cc1ccccc1)NCC1COc2ccccc2O1 (stereo unspecified)	0	0	0	-	0	0
Cc1ccc(CONC(=O)c2ccc(Cl)cc2)cc1	34	0	0	0	0	0
COC(=O)C(C)N1C(=O)S/C(=C/c2cc(C)n(C(C)C)c2C)C1=O (stereo unspecified)	38.4	86.2	0	-	-	-
Cc1nc2c(-c3ccccc3)c(C)nn2c(N)c1-c1ccccc1	-	86.5	0	-	-	-
O=C(Cc1ccccc1)N1CC2(C1)[C@@H](c1ccccc1)[C@@H](CO)N2S(=O)(=O)Cc1ccccc1	-	-	-	-	0	0
COC(=O)CN1C(=O)S/C(=C/c2cc(C)n(C)c2C)C1=O	?	0	0	56.6	-	-
COc1ccccc1NC(=O)N(C)C[C@@H]1Oc2ncc(C#CCN(C)C)cc2C(=O)N([C@@H](C)CO)C[C@@H]1C	-	-	-	0	0	0
N#CC1=C(SCC(=O)Nc2ccccc2)NC(=O)CC1c1ccco1 (stereo unspecified)	-	0	0	79.0	-	-
CCC(=O)Nc1ccc2c(c1)C(=O)N(C)C[C@H](OC)[C@H](C)CN(C(C)=O)[C@H](C)CO2	-	-	-	0	0	0
COc1ccc(NC(=O)N(C)C[C@H]2OCCCC[C@@H](C)Oc3ccc(NS(=O)(=O)c4ccc(Cl)cc4)cc3C(=O)N([C@@H](C)CO)C[C@@H]2C)cc1	-	-	-	0	0	0
COc1ccc(S(=O)(=O)CCC(=O)N2CCN(c3ccccc3F)CC2)cc1	0	0	0	-	44.1	0
C=CCNC(=O)C1CC(=O)N(c2ccc(OCC(=O)Nc3ccccc3)cc2)C1 (stereo unspecified)	?	?	0	53	-	-
CC1CCN(C(=O)c2cc3ccccc3o2)CC1	-	-	0	57	-	-
Cc1cc(C(=O)C(=O)O)c(C)n1-c1ccc(Cl)cc1	0	0	0	0	0	0
COc1ccccc1-n1ccn(CC(=O)Nc2ccc(C)cc2Cl)c(=O)c1=O	0	0	0	0	0	0
S=C(Nc1ccc2nsnc2c1)N1CCCCCC1	0	93.8	0	-	0	0
CCOc1cccc(C(=O)NC(=S)Nc2ccccc2)c1	0	93	0	-	0	0
COc1ccc(C2C(C(C)=O)=C(O)C(=O)N2c2nccs2)c(OC)c1 (stereo unspecified)	0	0	0	-	45.5	0
CN1CCN(C(=O)c2ccc(Cn3cc(Cl)cn3)o2)CC1	0	0	7.9	0	0	0
CCCN1C[C@H](C)[C@@H](OC)CN(C)C(=O)c2cc(NC(=O)c3cnccn3)ccc2OC[C@H]1C	-	-	-	0	0	-
O=C1/C(=C\c2ccncc2)CCc2ccccc21	0	0	0	0	0	0
COc1cc(OC)c(C(=O)O/N=C(\N)c2ccccn2)cc1OC	0	0	0	0	0	0
COc1ccc(C(=O)Nc2nc3ccccc3[nH]2)cc1	0	0	0	0	0	0
CCS(=O)(=O)NCC[C@H]1CC[C@H](NC(=O)C2CCOCC2)[C@@H](CO)O1	-	-	-	0	0	0
